The results in this text go back to PubChem BioAssay AID1224864 (Chung Lab, Department of Pediatrics, Emory University, 2016).

SMILES strings stand for the structures. The campaign covered roughly 2,000 compounds. About 20 (1%) were called active. How the calls were made is not given here. Many of the other results were omitted from the sample, so actives are more common in it than they were.

Cystic fibrosis transmembrane conductance regulator (Homo sapiens), sequence (P13569 whole entry, looked up, stated change not applied): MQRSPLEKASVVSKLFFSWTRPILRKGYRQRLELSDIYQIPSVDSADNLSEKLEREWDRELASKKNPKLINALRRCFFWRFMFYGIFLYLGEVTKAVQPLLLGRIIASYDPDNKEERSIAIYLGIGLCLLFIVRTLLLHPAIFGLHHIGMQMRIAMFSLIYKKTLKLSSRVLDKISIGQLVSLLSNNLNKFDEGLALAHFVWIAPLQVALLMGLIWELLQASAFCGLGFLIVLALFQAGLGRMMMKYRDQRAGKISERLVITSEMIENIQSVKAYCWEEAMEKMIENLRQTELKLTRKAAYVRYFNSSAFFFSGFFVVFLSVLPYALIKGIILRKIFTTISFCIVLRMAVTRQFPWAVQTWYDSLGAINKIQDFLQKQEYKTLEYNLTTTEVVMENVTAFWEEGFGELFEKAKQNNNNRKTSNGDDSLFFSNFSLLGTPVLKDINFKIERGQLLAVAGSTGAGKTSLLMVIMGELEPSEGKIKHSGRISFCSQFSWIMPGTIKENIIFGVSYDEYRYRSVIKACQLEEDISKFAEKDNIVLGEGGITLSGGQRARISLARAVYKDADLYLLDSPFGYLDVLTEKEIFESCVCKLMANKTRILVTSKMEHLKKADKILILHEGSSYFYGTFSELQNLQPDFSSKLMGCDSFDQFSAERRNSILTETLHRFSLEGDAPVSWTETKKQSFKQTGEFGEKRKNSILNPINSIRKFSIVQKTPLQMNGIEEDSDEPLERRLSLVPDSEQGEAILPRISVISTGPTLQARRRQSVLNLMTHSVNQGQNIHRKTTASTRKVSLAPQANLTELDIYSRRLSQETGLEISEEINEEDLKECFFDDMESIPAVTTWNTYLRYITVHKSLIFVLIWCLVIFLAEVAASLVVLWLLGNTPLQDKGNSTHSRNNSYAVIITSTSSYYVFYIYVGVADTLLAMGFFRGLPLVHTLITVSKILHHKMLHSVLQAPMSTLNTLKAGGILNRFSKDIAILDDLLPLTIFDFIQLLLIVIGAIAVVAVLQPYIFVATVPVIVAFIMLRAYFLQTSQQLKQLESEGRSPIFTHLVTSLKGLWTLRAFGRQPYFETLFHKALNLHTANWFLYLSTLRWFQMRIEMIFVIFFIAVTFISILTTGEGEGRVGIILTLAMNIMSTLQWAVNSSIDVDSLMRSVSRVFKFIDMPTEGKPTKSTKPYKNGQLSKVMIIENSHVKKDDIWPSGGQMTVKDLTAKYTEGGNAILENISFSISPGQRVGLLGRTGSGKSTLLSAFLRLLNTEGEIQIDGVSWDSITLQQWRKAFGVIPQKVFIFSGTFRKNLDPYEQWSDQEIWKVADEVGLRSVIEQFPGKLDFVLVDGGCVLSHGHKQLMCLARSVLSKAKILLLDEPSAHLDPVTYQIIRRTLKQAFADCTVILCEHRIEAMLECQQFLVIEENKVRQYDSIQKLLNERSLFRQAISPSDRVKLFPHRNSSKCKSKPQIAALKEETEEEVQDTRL

This assay concerns the target Cystic fibrosis transmembrane conductance regulator (Homo sapiens) (UniProt P13569). The assay is described as follows: correctors of F508del-CFTR surface localization, primary screen, imaging, HeLa, high-content microscopy, immunofluorescence (AID 1224864).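 Further: HeLa cells stably expressing F508del-CFTR stained with 3G11 antibody against NBD1.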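 On plasma membrane CFTR intensity: mean immunofluorescence in a thin cell-margin band taken as plasma membrane.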 As to conditions: PM immunofluorescence imaging, 24 h, at 10 µM, stronger effect = higher value, relative to vehicle wells set at 100; total CFTR intensity: measured here: total cellular F508del-CFTR signal.
For `O=C(O)[C@H](Cc1ccccc1)NC(=O)N1CCC(Cc2ccccc2)CC1`, the plasma membrane CFTR intensity was 89% (inactive) and the total CFTR intensity worked out at 83%.

Take `S=C(c1ccc2c(c1)OCO2)N1CCCCC1`: the plasma membrane CFTR intensity is 83% (inactive) and the total CFTR intensity was 85%.

For the molecule `CCc1cc(=O)oc2cc(OCC=C(C)C)ccc12`, the plasma membrane CFTR intensity was 95% (inactive) and the total CFTR intensity was 98%.

As to `Cc1coc2c1c(C)cc1oc(=O)c(Cc3ccccc3)c(C)c12`, the plasma membrane CFTR intensity is 91% (inactive) and the total CFTR intensity was 91%.

With `COc1ccc(OC(C)C(=O)Nc2ccc([N+](=O)[O-])cc2)cc1` (stereo unspecified), the plasma membrane CFTR intensity was 76% (inactive) and the total CFTR intensity amounted to 72%.

As to `O=C(CN1C(=O)c2ccccc2S1(=O)=O)Nc1ccccc1`, the plasma membrane CFTR intensity was 84% (inactive) and the total CFTR intensity worked out at 82%.

In the case of `CN(C)CCOCCOc1ccc(Cl)cc1Br`, the plasma membrane CFTR intensity is 81% (inactive) and the total CFTR intensity is 81%.

As to `Cc1ccc([N+](=O)[O-])cc1NC1OC(CO)C(O)C1O` (stereo unspecified), the plasma membrane CFTR intensity is 85% (inactive) and the total CFTR intensity was determined as 85%.

Turning to `COc1ccc2c(c1OC)C(=O)OC2C1c2c(cc3c(c2OC)OCO3)CCN1C` (stereo unspecified), the plasma membrane CFTR intensity was 138% (active) and the total CFTR intensity worked out at 128%.

Regarding `COC1CCCCC1Nc1ccc(C)c(C)c1` (stereo unspecified), the plasma membrane CFTR intensity was 80% (inactive) and the total CFTR intensity worked out at 82%.

As to `CC(NC(=O)c1ccc(OC2CCN(Cc3ccccn3)CC2)cc1)c1ccccc1` (stereo unspecified), the plasma membrane CFTR intensity is 73% (inactive) and the total CFTR intensity is 66%.

For the molecule `CC(=O)NC(Cc1ccccc1)C(=O)OCC(=O)c1ccccc1` (stereo unspecified), the plasma membrane CFTR intensity was 77% (inactive) and the total CFTR intensity turned out to be 78%.

For `Cc1cccc2c(C(=O)O)cc(-c3cccnc3)nc12`, the plasma membrane CFTR intensity is 94% (inactive) and the total CFTR intensity is 93%.

Take `CC(C)CC(=O)N(Cc1ccc(F)cc1)C1CCS(=O)(=O)C1` (stereo unspecified): the plasma membrane CFTR intensity was 96% (inactive) and the total CFTR intensity came to 98%.

Consider `CCOC(=O)c1ccccc1NC(=O)c1ccc(F)cc1`, for which the plasma membrane CFTR intensity was 101% (inactive) and the total CFTR intensity was found to be 103%.

Regarding `Cc1ccc(N2CCN(C(=S)c3ccc(-c4cccc([N+](=O)[O-])c4)o3)CC2)cc1`, the plasma membrane CFTR intensity was 81% (inactive) and the total CFTR intensity was found to be 80%.

For `CC(=O)[C@@H]1[C@@H](C(=O)c2ccc(C)cc2)[C@]2(C(=O)Nc3ccccc32)[C@H]2C=Cc3cc(F)ccc3N12`, the plasma membrane CFTR intensity is 77% (inactive) and the total CFTR intensity came to 114%.

On to `O=C1CN(O)C=C2N=c3ccccc3=C2N1c1ccc([N+](=O)[O-])cc1`, for which the plasma membrane CFTR intensity was 72% (inactive) and the total CFTR intensity worked out at 74%.

For the molecule `CC(C)CN(C)Cc1c(C(=O)N2CCc3ccccc3C2)nc2ccc(Cl)cn12`, the plasma membrane CFTR intensity was 77% (inactive) and the total CFTR intensity was found to be 81%.

As to `O=C(Cc1ccccc1)NNC(=O)Cc1ccccc1`, the plasma membrane CFTR intensity was 74% (inactive) and the total CFTR intensity is 77%.

Regarding `O=C(NCC1CCCO1)c1ccc(OC2CCN(C(=O)C3CC3)CC2)cc1` (stereo unspecified), the plasma membrane CFTR intensity is 83% (inactive) and the total CFTR intensity came to 76%.

Regarding `COc1ccccc1/C=C/CN1CCN(Cc2ccc(F)cc2)C(CCO)C1` (stereo unspecified), the plasma membrane CFTR intensity was 77% (inactive) and the total CFTR intensity turned out to be 77%.

Take `C/C(CCc1oc2ccc(Cl)cc2c1-c1ccc(C)o1)=N\O`: the plasma membrane CFTR intensity is 91% (inactive) and the total CFTR intensity came to 97%.

Turning to `O=C(O)c1ccc(N2C(=O)/C(=C\c3ccccc3)N=C2c2ccccc2)cc1`, the plasma membrane CFTR intensity is 78% (inactive) and the total CFTR intensity is 78%.

As for `CCOC(=O)Cc1c(C)nc(N)[nH]c1=O`, the plasma membrane CFTR intensity was 82% (inactive) and the total CFTR intensity was 81%.

On to `COc1cc2ccc(=O)oc2c(O)c1OCC=C(C)C`, for which the plasma membrane CFTR intensity is 86% (inactive) and the total CFTR intensity is 92%.

As to `O=C(N/N=C\c1cc([N+](=O)[O-])ccc1N1CCOCC1)c1ccccn1`, the plasma membrane CFTR intensity was 79% (inactive) and the total CFTR intensity worked out at 75%.

As for `Cc1ccc(/C=N/Nc2nc(C(C)(C)C)cs2)o1`, the plasma membrane CFTR intensity was 135% (active) and the total CFTR intensity is 153%.

Turning to `CNC[C@H](O)c1ccc(O)c(O)c1`, the plasma membrane CFTR intensity was 101% (active) and the total CFTR intensity worked out at 120%.

With `N#C/C(=C\c1ccc(O)c(O)c1)C(=O)NCCCc1ccccc1`, the plasma membrane CFTR intensity was 78% (inactive) and the total CFTR intensity stood at 83%.

For `COc1cc(C(=O)OCCCN(C)C)cc(OC)c1OC`, the plasma membrane CFTR intensity was 89% (inactive) and the total CFTR intensity is 84%.

On to `O=C1CCCCCN1Cc1ccccc1`, for which the plasma membrane CFTR intensity is 86% (inactive) and the total CFTR intensity is 90%.

With `O=c1c2[nH]c3ccccc3c2ncn1CCC1=CCCCC1`, the plasma membrane CFTR intensity was 87% (inactive) and the total CFTR intensity was found to be 88%.

For the molecule `NS(=O)(=O)c1cc2c(cc1Cl)NC(CSCc1ccccc1)=NS2(=O)=O`, the plasma membrane CFTR intensity is 84% (inactive) and the total CFTR intensity is 85%.

With `O=C(c1ccco1)N(CCC(c1ccccc1)c1ccco1)Cc1ccco1` (stereo unspecified), the plasma membrane CFTR intensity was 99% (inactive) and the total CFTR intensity turned out to be 101%.

As for `COc1ccc(CCNC(=S)NC(=O)/C=C/c2ccc(C)cc2)cc1OC`, the plasma membrane CFTR intensity was 82% (inactive) and the total CFTR intensity was found to be 81%.

For the molecule `Nc1ccc(N)c(C(=O)O)c1`, the plasma membrane CFTR intensity was 77% (inactive) and the total CFTR intensity was 82%.

As to `Cc1cc(-c2nn(-c3ccccc3F)cc2CN2CCCC(O)C2)c(C)s1` (stereo unspecified), the plasma membrane CFTR intensity was 75% (inactive) and the total CFTR intensity was 76%.

With `C=C(C)COc1ccc(-c2nc(N)ncc2-c2ccc(OC)cc2)c(O)c1`, the plasma membrane CFTR intensity was 82% (inactive) and the total CFTR intensity was found to be 81%.

For `COc1ccccc1NC(=O)N1CCc2[nH]c3ccc(Cl)cc3c2C1`, the plasma membrane CFTR intensity is 92% (inactive) and the total CFTR intensity turned out to be 84%.

Regarding `Cc1cc(/C=N/O)c(C)n1-c1ccc(Br)cc1`, the plasma membrane CFTR intensity is 78% (inactive) and the total CFTR intensity came to 82%.

Consider `CC(C)OC(=O)C1C(=O)CC(C)(O)C(C(=O)OC(C)C)C1c1cccc(O)c1` (stereo unspecified), for which the plasma membrane CFTR intensity is 77% (inactive) and the total CFTR intensity came out at 78%.

Take `CC(COc1ccccc1)N(CCCl)Cc1ccccc1` (stereo unspecified): the plasma membrane CFTR intensity was 78% (inactive) and the total CFTR intensity came to 80%.

On to `CO[C@H]1C=CO[C@@]2(C)Oc3c(C)c(O)c4c(O)c(c(/C=N/N5CCN(C)CC5)c(O)c4c3C2=O)NC(=O)C(C)=CC=C[C@H](C)[C@H](O)[C@@H](C)[C@@H](O)[C@@H](C)[C@H](OC(C)=O)[C@@H]1C`, for which the plasma membrane CFTR intensity is 113% (active) and the total CFTR intensity came to 137%.

Regarding `CN(C)c1ccc(CNCCC(Cc2ccccc2)c2ccco2)cc1` (stereo unspecified), the plasma membrane CFTR intensity was 50% (inactive) and the total CFTR intensity came to 41%.

Turning to `Cn1c2[n+](c3ccc(Cl)cc3c1=O)Cc1ccccc1-2`, the plasma membrane CFTR intensity is 78% (inactive) and the total CFTR intensity was 85%.

With `CC(C)(CO)CNC(=O)CC1C(=O)NCCN1CC(c1ccccc1)c1ccccc1` (stereo unspecified), the plasma membrane CFTR intensity is 85% (inactive) and the total CFTR intensity was 89%.

In the case of `N#C/C(=C/c1ccccc1)C(=O)NCc1ccccc1`, the plasma membrane CFTR intensity is 124% (active) and the total CFTR intensity was 125%.

For the molecule `CCOC(=O)c1ccc(NC(=S)NCCc2ccccc2F)cc1`, the plasma membrane CFTR intensity is 81% (inactive) and the total CFTR intensity stood at 78%.

With `COc1ccc(C(=O)CC2OC(=O)c3c2ccc(OC)c3OC)cc1` (stereo unspecified), the plasma membrane CFTR intensity is 118% (inactive) and the total CFTR intensity stood at 115%.

In the case of `CC(=O)c1c(N)nc2n(c1=O)CCCCC2`, the plasma membrane CFTR intensity is 80% (inactive) and the total CFTR intensity is 78%.

Take `Fc1ccc(C(c2ccc(F)cc2)N2CCN(C/C=C/c3ccccc3)CC2)cc1`: the plasma membrane CFTR intensity is 99% (inactive) and the total CFTR intensity is 120%.

`Cc1coc2cc3oc(=O)c(CCC(=O)O)c(C)c3cc12`: the plasma membrane CFTR intensity was 105% (inactive) and the total CFTR intensity is 107%.

`CC(=O)Nc1nc(CCC(C)C)cc2c1c(=O)oc1ccccc12`: the plasma membrane CFTR intensity is 77% (inactive) and the total CFTR intensity came out at 80%.

Turning to `O=c1nc2n(c3c1oc1ccccc13)Cc1ccccc1-2`, the plasma membrane CFTR intensity was 131% (inactive) and the total CFTR intensity was determined as 133%.

With `O=C(/C=C/c1ccco1)NCc1ccc2c(c1)OCO2`, the plasma membrane CFTR intensity is 79% (inactive) and the total CFTR intensity was 77%.

In the case of `CSCCC(NC(C)=O)C(=O)Oc1ccc2c3c(c(=O)oc2c1)CCCC3` (stereo unspecified), the plasma membrane CFTR intensity is 80% (inactive) and the total CFTR intensity amounted to 80%.

For the molecule `COc1ccc2cc(C3(C)NC(=O)NC3=O)ccc2c1` (stereo unspecified), the plasma membrane CFTR intensity is 89% (inactive) and the total CFTR intensity is 88%.
